System: VDR:RXRa (NR concentration 270 nM, RXRa partner concentration 90 nM)
Experiment: PBM binding z-score (relative to random genomic background probes); higher = stronger binding; sequences stand for … in GC…GCGATTGACAGCGTAGAATGAAGG
Experimental: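 Protein-binding microarray (Agilent 4x180K custom design, double-stranded 60-nt probes: 5' GC cap, 34-nt variable region, 24-nt constant primer region; full probe sequence given). Purified or IVT nuclear receptor:RXRα heterodimers (3:1 NR:RXRα, mostly 270:90 nM) or homodimers were incubated for 1 h in PBS with 2% milk and no ligand, then detected with Alexa488 antibodies. Fluorescence from o1-orientation probes (~5 replicates averaged) was converted to z-scores against 500 random hg19 background probes. Variable regions are seed direct-repeat (DR0–DR5) sites, all their single-nucleotide variants and half-site ablations.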

| Sequence | PBM binding z-score |
| --- | --- |
| CGAACTACGTCAGAACAGGACAGTGAAGGATGAT | -0.451 |
| GGAACGAGGGCATTCTAGTTGATAGCATGGCGAT | 1.81 |
| TCTTGTAGATCAAAAGGAGGTTAAGAAAGATCGA | 0.807 |
| GGAACGAGGGCAAAATTGATAGCATCTGTCGACG | 0.352 |
| AGAATGAGGTTATAAAGATCAGGGAATTGCGGTC | 1.27 |
| GGAACGAGGGCAAGTTGATAGCAGAGTTTGATGG | 0.688 |
| GCGACTGGGGCATCAGCAAGTTACCATAACTTAA | -0.37 |
| TCGACTAGGTTACCAATGGGGCATTCAGCTTTCT | 0.439 |
| AATACAGGGTCATTGTAGGCCAGAGTACGCACAG | 5.08 |
| TCATATACGTAAATGCTAGGTGAAAGTCCGATCT | 0.839 |
| TGAATGAGGTTTTAAGATCAGGGAACGTTGCAAA | -0.241 |
| GCATATAGGTAATACAAGGTGAAAGTTCGATTGT | 1.17 |
| ATCTCTAGGTAAGAATCAGTTCAGTGAAGAACGC | 0.845 |
| CAAACTAAGTCACGAAAGGTCAAAGTCGAATGAC | 5.34 |
| CGTCCAAGCTCAAAGGTCAGTGAAGAGATGACGG | 2.31 |
| ATCGAAAGGTCGTGAGGTGAGTAGACAGAAAGGC | 3.35 |
| CCTCGGAGGACAGAAGGTCAGAGCCGTCCGCTTT | 0.934 |
| CGTCAAAGTTCAAGGTAGCGTAACAGAAAGCAGC | 3.68 |
| TCTCGGAGGACACCAAGGTCAGAGCTTTCCAGAG | 3.36 |
| GGAACGAGGGCAAGTTAATAGCAGAGTTTGATGG | 0.803 |

| Sequence | PBM binding z-score |
| --- | --- |
| TCGAGAAGGTTAGGGGCATTCAGAATGGCGTCGA | 1.12 |
| GCTCGGATGACAAGGTCAGAGCTTTGTCCGTAGA | 0.722 |
| ATCGAAAGGTAGAGGTGAGTATAGAGAAAGGGAA | 0.0851 |
| GCTAGTTGGTCAGTAAAAGGTCACACCCCGGTCG | 3.83 |
| CAAACTAGGTCACGAAAGGTCAATGTCGAATGAC | 6.57 |
| TAGCCTAGGTCATTGGGCAAGTATAGTACGCATC | 2.09 |
| ATCTCTAGGTAAAGATAGTTCACTGAATGCAAAT | 1.37 |
| CCTACTTGGTCAGGAGGTCACACACCGGATATGA | 3.89 |
| ACTCGGAGGACAAAGGACAGAGCTACGCCAGTGA | -0.523 |
| CCGACTGAGGCAAAGGTTACCATACTCAGTACGA | 1.07 |
| CAAACTAGGTCACGATAGGTCAAAGTCGAATGAC | 5.51 |
| GCGACTGGGGCATCAGCAGGTTACCAAAACTTAA | -0.298 |
| TCTCGGAGGACACGGAAGGTCAGAGCTCGACATC | 1.97 |
| AATACAGGGTCACTAGGCCGGAGTAGGTACGAAT | 4.11 |
| AGAATGAGGTTATTAAGATCAGGGCATTGCGGTC | 3.01 |
| ACTATTAGTTGACTTGGGGCAACCGATACGACGC | 0.274 |
| CGTCAAAGTTCAAGGTAACGGAACAGAAAGCAGC | 3.63 |
| TCTTGTAGATCAACAGGAGGTTCAGAAAGATCGA | 0.595 |
| ACTAGTTGGTCAGCTGAGGTCACATACAATTCGG | 4.21 |
| CCTACTGGGCCATCGGGTCATTGATATCAACGTT | 2.27 |

— the supplement of paper PMC6555819
